Most compounds without a hit are left out; they make up all but 3.9% or so of the library.
D1 agonist: Allosteric Agonists of the Human D1 Dopamine Receptor: qHTS. D(1A) dopamine receptor (Homo sapiens), P21728. HEK293 T-REx D1 cells, calcium flux, agonist mode. activation, % at 2 µM. 360,000 compounds, 1% hits; in the data active = activation above about 30%; note: 0% is about no effect
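Inducible HEK293 T-REx D1 cells, force-coupled to calcium signalling, were plated at 4000 cells/well with tetracycline and held overnight at 30 C. After no-wash calcium dye loading, compound-evoked calcium rise over 180 s flagged agonists.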
GALK inh: qHTS Assay for Inhibitors of Human Galactokinase (GALK); Purified GALK, Kinase-Glo residual ATP luminescence; P51570; AID 1868, 2009; Potency, µM (series often up to 57.5 µM), for inactives: at the top dose activity change, negative = inhibition, hits mostly inhibitors; 270,000 compounds, 0.007% hits; note: potency is the fitted concentration of half-maximal effect; % is set by controls: 0 for no effect and ±100 for the full control effect
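Compounds were pin-transferred into ATP buffer (35 uM final), then GALK plus galactose (5 nM, 100 uM final) was added. After 1 h at room temperature, Kinase-Glo Plus was added and luminescence read after 10 min.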
USP2a block: qHTS Assay for Inhibitors of Ubiquitin-specific Protease USP2a Using CHOP2 as the Reporter. Ubiquitin carboxyl-terminal hydrolase 2 (Homo sapiens), O75604. USP2 core, Ub-CHOP2 coupled fluorogenic reporter, 485/531. Potency, µM (series often up to 38.3 µM), without a hit: top-dose activity change, negative = inhibition, most hits filed as inhibitors. 330,000 compounds, 0.01% hits. AID 463254, 2010;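 note: potency is the fitted concentration of half-maximal effect; plate controls were DMSO wells for no effect and full inhibition by NEM control for full effect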
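USP2 core (10nM final) preincubated 30min RT with compound in 20mM Tris-HCl pH 8.0, 2mM CaCl2, 2mM beta-mercaptoethanol, 0.05% CHAPS; 25nM Ub-CHOP2 plus 25nM reporter substrate added, fluorescence (Ex485/Em531) read after 60min.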
D1 PAM: Potentiators of Human D1 Dopamine Receptor: qHTS. HEK293 TREx D1 cells, calcium flux, dopamine EC20 potentiation. AID 504651, 2011. 360,000 compounds, 0.036% hits. potentiation, % at 10 µM; in the data active = potentiation above about 30%; note: 0% is about no effect
D1 antagonist: Antagonist of Human D 1 Dopamine Receptor: qHTS; D(1A) dopamine receptor (Homo sapiens), P21728; HEK293 TREx D1 cells, calcium flux, dopamine EC80; hits give low values; activity change, negative = inhibition, % at 10 µM; 360,000 compounds, 3.2% hits; AID 504652, 2011; in the data active = activity change below about -30%; note: % is set by controls: 0 for no effect and ±100 for the full control effect
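Allosteric or orthosteric antagonism assessed as attenuation of the calcium response to EC80 dopamine, added 180 s after compound, in induced HEK293 Trex D1 cells loaded with no-wash calcium dye.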
Eya2 phos inh: qHTS Assay for Inhibitors of the Phosphatase Activity of Eya2. Potency, µM (titrated, usually from 76.9 µM), for inactives: at the top dose activity, negative = inhibition, actives largely listed as inhibitors. recombinant Eya2, OMFP fluorescence dephosphorylation (OMFP is methylfluorescein phosphate). 330,000 compounds, 0.006% hits. Protein phosphatase EYA2 (Homo sapiens), O00167; note: potency is the fitted concentration of half-maximal effect; % is set by controls: 0 for no effect and ±100 for the full control effect
Target sequence (O00167 whole entry, looked up): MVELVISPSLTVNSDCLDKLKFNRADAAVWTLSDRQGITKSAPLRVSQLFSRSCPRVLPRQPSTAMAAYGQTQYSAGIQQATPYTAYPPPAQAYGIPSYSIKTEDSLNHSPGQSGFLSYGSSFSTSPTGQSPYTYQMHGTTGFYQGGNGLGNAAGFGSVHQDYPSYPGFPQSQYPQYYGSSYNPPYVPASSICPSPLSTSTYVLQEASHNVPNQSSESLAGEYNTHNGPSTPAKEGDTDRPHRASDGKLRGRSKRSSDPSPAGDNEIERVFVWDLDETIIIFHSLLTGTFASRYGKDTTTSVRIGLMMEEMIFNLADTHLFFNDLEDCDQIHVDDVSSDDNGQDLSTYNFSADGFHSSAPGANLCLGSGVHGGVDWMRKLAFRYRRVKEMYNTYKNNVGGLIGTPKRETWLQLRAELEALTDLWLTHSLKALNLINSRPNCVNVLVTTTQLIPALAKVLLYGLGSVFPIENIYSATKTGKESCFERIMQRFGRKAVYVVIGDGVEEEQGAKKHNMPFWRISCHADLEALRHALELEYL
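Eya2 (0.2 uM) preincubated 10 min at ambient with compound, then OMFP substrate added at 50 uM; 10 min reaction in 50 mM HEPES pH 7.5, 50 mM NaCl, 5 uM MgCl2, 0.05% BSA, 1 mM DTT. Fluorescence read at Ex 485/Em 525 nm.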
* marks the source's active call; other numbers are inactive results; . = no result given. Unless noted, calls come from the whole dose curve; as a rule, active = well fitted inhibition curve with a large enough effect; inconclusive = small, poorly fitted or top-dose-only effect, or effect the other way; inactive = flat fitted curve, though single readings scatter.

SMILES | D1 agonist | GALK inh | USP2a block | D1 PAM | D1 antagonist | Eya2 phos inh
CCOC(=O)CC(=O)CSc1nc(-c2cccnc2)ccc1C#N | 33.9* | 0.1% | 0.7% | -2.8 | 1.5 | -0.1%
O=C(O)C1CCN(c2nc(-c3ccccc3)c3cc(Br)ccc3n2)CC1 | 20.7 | 0.9% | -2.5% | -7.0 | 1.2 | 19.1%
CC(=O)NCC(=O)NNC1CC(=O)N(c2cccc(Cl)c2)C1=O (configuration not stated) | 1.4 | . | 1.0% | 30.7* | 7.4 | 6.3%
O=C(NCc1ccc(Cl)cc1)c1ccc(-c2ccccc2C(F)(F)F)o1 | 33.0* | . | -5.6% | -2.8 | -39.0* | -2.9%
CC(C)c1ccc(CNc2c([N+](=O)[O-])c(=O)oc3ccccc23)cc1 | 26.8 | -2.6% | -1.1% | -3.2 | -33.7* | -6.0%
COc1ccc(CNC(=O)CCc2c(C)nc3c4cccnc4nn3c2C)cc1 | 0.3 | . | . | -2.5 | 12.7 | .
CCOC(=O)c1c(C)[nH]c(C)c1C(=O)COC(=O)c1cccc(S(=O)(=O)N(CC)CC)c1 | 25.1 | 3.4% | -5.0% | -3.8 | -49.1* | -9.8%
O=C(CNC(=O)c1ccc(Cl)cc1)OCc1cc(=O)n2nc(C3CC3)sc2n1 | -0.1 | . | . | 2.3 | 14.1 | .
CCCCn1c(NC(=O)c2ccccc2Cl)c(C#N)c2nc3ccccc3nc21 | 16.5 | -19.4% | 2.6% | -10.2 | -39.3* | 10.4%
COc1ccc(NC(=O)CCCc2nnc3n(C)c(=O)c4sccc4n23)cc1 | 1.6 | -0.3% | 3.8% | -9.8 | -31.1* | 7.6%
OCCN1CCN(CC/C=C2/c3ccccc3Sc3ccc(C(F)(F)F)cc32)CC1 | 23.5 | . | -5.2% | -3.2 | -88.2* | -12.3%
CCOC(=O)c1[nH]c2ccccc2c1NC(=O)c1ccc(OC)c(OC)c1 | 2.7 | . | . | 1.4 | -1.1 | .
COCCCNC(=S)N1CCN(c2ccc([N+](=O)[O-])cc2)CC1 | 8.3 | 0.1% | -1.2% | -4.4 | -32.7* | 1.3%
COc1cc(NC(=O)C(OC(=O)CNC(=O)c2ccccc2)c2ccccc2)c(OC)cc1Cl (configuration not stated) | 0.6 | . | . | -1.1 | 2.7 | .
CCCS(=O)(=O)N1CCN=C1SCc1ccc(C)cc1 | -0.9 | 0.9% | 0.6% | 2.5 | -8.3 | 5.7%
COc1ccc(CCNC(=O)Cn2nc(C)c3c(C)n(-c4ccc(C)cc4)nc3c2=O)c(OC)c1 | 2.1 | . | -1.0% | -1.8 | -43.0* | -8.1%
COc1ccc2c(C)c(CCC(=O)NCCc3ccccc3)c(=O)oc2c1 | 1.1 | . | . | 0.4 | -9.3 | .
CCCCC(O)C(=O)Nc1cc(C(F)(F)F)ccc1Cl (configuration not stated) | 2.3 | . | . | -0.1 | -17.6 | .
O=C(CSc1nnnn1-c1ccc(O)cc1)c1cc2ccccc2o1 | 32.3* | . | -3.3% | -3.8 | -24.6 | -5.3%
Cc1nnn(C23C[C@@H]4C[C@@H](CC(C(=O)N5CCN(c6ccccc6)CC5)(C4)C2)C3)n1 | 0.3 | 5.2% | -0.4% | -2.5 | -34.3* | -2.9%
Cc1nnsc1NC(=O)OCc1ccc(Cl)cc1Cl | 13.2 | -2.1% | -1.2% | -7.2 | -32.6* | 4.8%
COc1ccc(OC)c(CNS(=O)(=O)c2ccc(-c3coc(C)n3)cc2)c1 | 9.7 | . | . | -3.2 | -9.6 | .
COc1ccc(NC(=O)c2cc3c(=O)n(C)c4cc(Cl)ccc4c3s2)cc1Cl | 2.0 | . | . | -4.6 | 0.7 | .
COc1ccc(/C(O)=C/c2nc3ccccc3n(-c3ccccc3)c2=O)cc1 | 38.6* | -0.2% | 5.3% | -2.2 | -6.8 | 0.7%
Cc1ccc(CNC(=O)Cn2cc(S(=O)(=O)Cc3ccccc3F)c3ccccc32)cc1 | 31.7* | . | . | 0.1 | -12.4 | .
SMILES | D1 agonist | GALK inh | USP2a block | D1 PAM | D1 antagonist | Eya2 phos inh
O=C(CNC(=O)c1ccccc1Cl)OCc1cc(=O)n2nc(C3CC3)sc2n1 | 0.9 | . | . | -6.5 | 21.4 | .
COC(=O)c1c(C)oc2ccc(N(C(=O)c3ccncc3)S(=O)(=O)c3ccc(Br)cc3)cc12 | 12.0 | . | . | -0.4 | -36.6* | .
COc1ccccc1CNC(=O)C(Cc1ccccc1)NS(=O)(=O)c1ccc2c(c1)CCN2C(C)=O (configuration not stated) | 4.4 | . | . | 0.6 | 5.5 | .
CC(C)(C)NC(=O)C(c1ccncc1)N(C(=O)Cn1nnc(-c2ccc(F)cc2)n1)c1ccccc1F (configuration not stated) | -0.7 | 0.6% | 1.0% | -3.5 | -2.2 | -1.5%
O=C(COc1ccccc1[N+](=O)[O-])Nc1cc(-c2nc3cc(Cl)ccc3o2)ccc1Cl | 0.3 | . | . | -2.1 | -45.2* | .
Cc1csc2ncc(C(=O)NCc3ccccc3Cl)c(=O)n12 | 0.8 | -3.9% | 0.6% | -3.8 | -33.7* | 1.0%
CNS(=O)(=O)c1cc(-c2nnc(Nc3ccc(NC(C)=O)cc3)c3ccccc23)ccc1C | 0.9 | . | 1.3% | -1.2 | 5.8 | 3.9%
CC1=NN(c2ccccc2)C(=O)/C1=C\C=C1\N(C)c2ccccc2C1(C)C | 44.1* | . | -9.8% | -2.6 | -32.4* | -5.7%
COc1ccc(CCN(C)CCC(=O)Nc2ccc(C)cc2)cc1OC | -1.4 | -2.8% | -0.5% | -4.9 | -6.8 | 5.7%
CC1CN(S(=O)(=O)c2ccc(C(=O)OCc3ccc(C#N)cc3)cc2)CC(C)O1 (configuration not stated) | 33.6* | . | 0.6% | . | 0.3 | 2.6%
COc1ccc(OC)c(NC(=O)Cn2c(=O)n(-c3cccc(C)c3)c(=O)c3c2c2cc(C)ccc2n3C)c1 | -0.4 | . | . | -0.6 | 10.0 | .
CCn1cc(CN2CCC(C(=O)Nc3cccc(-c4cccc(OC)c4)c3)CC2)cn1 | 2.0 | -4.0% | 2.2% | 3.4 | -3.3 | -2.6%
CCN(C(=O)C(=O)Nc1ccc2nc3n(c(=O)c2c1)CCCCC3)c1ccc(F)cc1 | 1.3 | . | . | 2.0 | -38.8* | .
CCCCOc1ccc(Br)cc1CSC(=N)N | 61.8* | -1.8% | 4.2% | -5.3 | -3.7 | 3.8%

Compound activity as filed in PubChem BioAssay.
